# Laboratory results published in PubChem BioAssay (NCATS).
# Results filed as inconclusive are left out. Where a call stands in place of a potency, no number is given. Active and inactive are the calls of the source. Calls follow the shape of the dose curve; as a rule, active = well fitted inhibition curve with a large enough effect; inconclusive = small, poorly fitted or top-dose-only effect; inactive = flat fitted curve, though single readings scatter.
# System: CP305
# Assay: qHTS profiling for inhibitors of Plasmodium falciparum proliferation (AID 504749); also: nearly all actives have a fitted effect of over 60% in size
# Conditions: P. falciparum in erythrocytes, SYBR Green DNA, 72 h; series mostly up to 28.7 µM
# Procedure, shortened: (§1)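 Each compound contacts P. falciparum-infected red blood cells for 72 h at 37 C; lysis buffer (Tris, EDTA, saponin, Triton X, SYBR Green I) is added and fluorescence measured next morning; values normalized to controls.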
# Potency is read from the fitted curve at half-maximal effect.
row,Compound,Potency
1,O=C(COc1ccc(Cl)cc1)OCCNC12CC3CC(CC(C3)C1)C2,inactive
2,CCCCCCCC/C=C\CCCCCCCC(=O)O,inactive
3,CC(C)(C)C(=O)OCOC(=O)[C@@H]1N2C(=O)[C@@H](N=CN3CCCCCC3)[C@H]2SC1(C)C,inactive
4,CCOC(C)=O,inactive
5,CCCCCCC(O)C/C=C/CCCCCCCC(=O)O (centres undefined),inactive
6,CN1C(=O)CN2CCc3ccccc3C2c2cc(Cl)ccc21 (centres undefined),inactive
7,Cc1c(C)c2c(c(C)c1O)CC[C@@](C)(CCC[C@H](C)CCC[C@H](C)CCCC(C)C)O2,inactive
8,CC(C(=O)O)c1ccc(N2Cc3ccccc3C2=O)cc1 (centres undefined),inactive
9,COC(=O)[C@H]1[C@H]2C[C@@H]3c4[nH]c5ccccc5c4CCN3C[C@H]2C[C@@H](OC(=O)c2cc(OC)c(OC)c(OC)c2)[C@@H]1OC,849 nM (active)
10,O=S(=O)(O)O,inactive
11,CC(C)N=c1cc2n(-c3ccc(Cl)cc3)c3ccccc3nc-2cc1Nc1ccc(Cl)cc1,inactive
12,O=S(=O)(O)c1ccc2c(N=Nc3ccc(S(=O)(=O)O)c4ccccc34)c(O)c(S(=O)(=O)O)cc2c1,inactive
13,C[C@]12CCC(=O)C=C1CC[C@@H]1[C@@H]2[C@@H](O)C[C@@]2(C)[C@H]1CC[C@]2(O)C(=O)COP(=O)(O)O,inactive
14,CCN(CC)Cc1cc(Nc2ccnc3cc(Cl)ccc23)ccc1O,40.5 nM (active)

# System: CP315
# Assay: as above
# Conditions: P. falciparum in erythrocytes, SYBR Green DNA, 72 h; series mostly up to 28.7 µM
# Procedure, shortened: as §1
row,Compound,Potency
1,Cc1ccccc1,inactive
2,CC1(C)S[C@@H]2[C@H](NC(=O)[C@@H](NC(=O)N3CCNC3=O)c3ccccc3)C(=O)N2[C@H]1C(=O)O,inactive
3,CC1=C(/C=C/C(C)=C/C=C/C(C)=C/C=C/C=C(C)/C=C/C=C(C)/C=C/C2=C(C)CCCC2(C)C)C(C)(C)CCC1,inactive
4,CCCC(=O)O[C@]1(C(=O)CCl)[C@H](C)C[C@@H]2[C@H]3CCC4=CC(=O)C=C[C@]4(C)[C@@]3(F)C(=O)C[C@@]21C,3790 nM (active)
5,CCC(=O)NCCC1CCc2ccc3c(c21)CCO3 (centres undefined),inactive
6,Cc1cc(C(=O)NNCc2ccccc2)no1,inactive
7,Cc1ccccc1OCC(O)CNCCOc1ccc(C(N)=O)cc1 (centres undefined),inactive
8,CCCCCCCCCCCCCC[n+]1ccc(C)cc1,4780 nM (active)
9,COC(F)(F)C(Cl)Cl,inactive
10,CCCCCCCCCCCC[n+]1ccc2ccccc2c1,1070 nM (active)
11,O=C(O)CCC(=O)C(=O)O,inactive
12,O=C(O)CN(CCN(CC(=O)O)CC(=O)O)CC(=O)O,inactive
13,COc1ccc2c3c1O[C@H]1C[C@@H](O)C=C[C@@]31CCN(C)C2,inactive
14,C=CCSSSCC=C,inactive
15,COC(C(=O)C(O)C(C)O)C1Cc2cc3cc(OC4CC(OC5CC(O)C(O)C(C)O5)C(O)C(C)O4)c(C)c(O)c3c(O)c2C(=O)C1OC1CC(OC2CC(OC3CC(C)(O)C(O)C(C)O3)C(O)C(C)O2)C(O)C(C)O1 (centres undefined),3790 nM (active)
16,CCNC(=O)[C@@H]1CCCN1C(=O)[C@H](CCCN=C(N)N)NC(=O)[C@H](CC(C)C)NC(=O)[C@@H](Cc1c[nH]c2ccccc12)NC(=O)[C@H](Cc1ccc(O)cc1)NC(=O)[C@H](CO)NC(=O)[C@H](Cc1c[nH]c2ccccc12)NC(=O)[C@H](Cc1cnc[nH]1)NC(=O)[C@@H]1CCC(=O)N1,15100 nM (active)
17,O=C(COc1ccc(Cl)cc1)OCCNC12CC3CC(CC(C3)C1)C2,inactive
18,CCCCCCCC/C=C\CCCCCCCC(=O)O,inactive
19,CC(C)(C)C(=O)OCOC(=O)[C@@H]1N2C(=O)[C@@H](N=CN3CCCCCC3)[C@H]2SC1(C)C,inactive
20,CCOC(C)=O,inactive
21,CCCCCCC(O)C/C=C/CCCCCCCC(=O)O (centres undefined),inactive
22,CN1C(=O)CN2CCc3ccccc3C2c2cc(Cl)ccc21 (centres undefined),inactive
23,Cc1c(C)c2c(c(C)c1O)CC[C@@](C)(CCC[C@H](C)CCC[C@H](C)CCCC(C)C)O2,inactive
24,CC(C(=O)O)c1ccc(N2Cc3ccccc3C2=O)cc1 (centres undefined),inactive
25,COC(=O)[C@H]1[C@H]2C[C@@H]3c4[nH]c5ccccc5c4CCN3C[C@H]2C[C@@H](OC(=O)c2cc(OC)c(OC)c(OC)c2)[C@@H]1OC,849 nM (active)
26,O=S(=O)(O)O,inactive
27,CC(C)N=c1cc2n(-c3ccc(Cl)cc3)c3ccccc3nc-2cc1Nc1ccc(Cl)cc1,inactive
28,O=S(=O)(O)c1ccc2c(N=Nc3ccc(S(=O)(=O)O)c4ccccc34)c(O)c(S(=O)(=O)O)cc2c1,inactive
29,C[C@]12CCC(=O)C=C1CC[C@@H]1[C@@H]2[C@@H](O)C[C@@]2(C)[C@H]1CC[C@]2(O)C(=O)COP(=O)(O)O,inactive
30,CCN(CC)Cc1cc(Nc2ccnc3cc(Cl)ccc23)ccc1O,287 nM (active)

# System: CP325
# Assay: as above
# Conditions: P. falciparum in erythrocytes, SYBR Green DNA, 72 h; series mostly up to 28.7 µM
# Procedure, shortened: as §1
row,Compound,Potency
1,Cc1ccccc1,inactive
2,CC1(C)S[C@@H]2[C@H](NC(=O)[C@@H](NC(=O)N3CCNC3=O)c3ccccc3)C(=O)N2[C@H]1C(=O)O,inactive
3,CC1=C(/C=C/C(C)=C/C=C/C(C)=C/C=C/C=C(C)/C=C/C=C(C)/C=C/C2=C(C)CCCC2(C)C)C(C)(C)CCC1,inactive
4,CCCC(=O)O[C@]1(C(=O)CCl)[C@H](C)C[C@@H]2[C@H]3CCC4=CC(=O)C=C[C@]4(C)[C@@]3(F)C(=O)C[C@@]21C,4260 nM (active)
5,CCC(=O)NCCC1CCc2ccc3c(c21)CCO3 (centres undefined),inactive
6,Cc1cc(C(=O)NNCc2ccccc2)no1,inactive
7,Cc1ccccc1OCC(O)CNCCOc1ccc(C(N)=O)cc1 (centres undefined),inactive
8,CCCCCCCCCCCCCC[n+]1ccc(C)cc1,3380 nM (active)
9,COC(F)(F)C(Cl)Cl,inactive
10,CCCCCCCCCCCC[n+]1ccc2ccccc2c1,1200 nM (active)
11,O=C(O)CCC(=O)C(=O)O,inactive
12,O=C(O)CN(CCN(CC(=O)O)CC(=O)O)CC(=O)O,inactive
13,COc1ccc2c3c1O[C@H]1C[C@@H](O)C=C[C@@]31CCN(C)C2,inactive
14,C=CCSSSCC=C,inactive
15,COC(C(=O)C(O)C(C)O)C1Cc2cc3cc(OC4CC(OC5CC(O)C(O)C(C)O5)C(O)C(C)O4)c(C)c(O)c3c(O)c2C(=O)C1OC1CC(OC2CC(OC3CC(C)(O)C(O)C(C)O3)C(O)C(C)O2)C(O)C(C)O1 (centres undefined),3010 nM (active)
16,CCNC(=O)[C@@H]1CCCN1C(=O)[C@H](CCCN=C(N)N)NC(=O)[C@H](CC(C)C)NC(=O)[C@@H](Cc1c[nH]c2ccccc12)NC(=O)[C@H](Cc1ccc(O)cc1)NC(=O)[C@H](CO)NC(=O)[C@H](Cc1c[nH]c2ccccc12)NC(=O)[C@H](Cc1cnc[nH]1)NC(=O)[C@@H]1CCC(=O)N1,12000 nM (active)
17,O=C(COc1ccc(Cl)cc1)OCCNC12CC3CC(CC(C3)C1)C2,inactive
18,CCCCCCCC/C=C\CCCCCCCC(=O)O,inactive
19,CC(C)(C)C(=O)OCOC(=O)[C@@H]1N2C(=O)[C@@H](N=CN3CCCCCC3)[C@H]2SC1(C)C,inactive
20,CCOC(C)=O,inactive
21,CCCCCCC(O)C/C=C/CCCCCCCC(=O)O (centres undefined),inactive
22,CN1C(=O)CN2CCc3ccccc3C2c2cc(Cl)ccc21 (centres undefined),inactive
23,Cc1c(C)c2c(c(C)c1O)CC[C@@](C)(CCC[C@H](C)CCC[C@H](C)CCCC(C)C)O2,inactive
24,CC(C(=O)O)c1ccc(N2Cc3ccccc3C2=O)cc1 (centres undefined),inactive
25,COC(=O)[C@H]1[C@H]2C[C@@H]3c4[nH]c5ccccc5c4CCN3C[C@H]2C[C@@H](OC(=O)c2cc(OC)c(OC)c(OC)c2)[C@@H]1OC,757 nM (active)
26,O=S(=O)(O)O,inactive
27,CC(C)N=c1cc2n(-c3ccc(Cl)cc3)c3ccccc3nc-2cc1Nc1ccc(Cl)cc1,inactive
28,O=S(=O)(O)c1ccc2c(N=Nc3ccc(S(=O)(=O)O)c4ccccc34)c(O)c(S(=O)(=O)O)cc2c1,inactive
29,C[C@]12CCC(=O)C=C1CC[C@@H]1[C@@H]2[C@@H](O)C[C@@]2(C)[C@H]1CC[C@]2(O)C(=O)COP(=O)(O)O,inactive
30,CCN(CC)Cc1cc(Nc2ccnc3cc(Cl)ccc23)ccc1O,57.3 nM (active)
